Experimental findings from PubChem BioAssay are described below.

A short description of this experiment: viability loss with induced miR-34 in A549 – imaging, A549 dox-inducible miR-34, nuclei and caspase counts, primary screen (AID 1347080). Also: test concentration not given here. The note with it: A549 miR-34 inducible, Hoechst nuclei count, 48 h; measured here: total cells with miR-34 induction; stronger effect = lower value.
`OOCCC/C=C/c1ccccc1` showed a cell count of 5730.
Next, `COc1cc(/C=C\c2ccc(OC)c(O)c2)cc(OC)c1`: 1120; `CCCCC/C=C\C/C=C\C/C=C\C/C=C\CCCC(=O)N[C@H](C)COP(=O)(O)O`: 5610.
Consider `CCCCC/C=C\C/C=C\C/C=C\C/C=C\CCCC(=O)Nc1ccc(O)cc1C`, for which the cell count came to 6030.
With `CC(C)CC(NP(=O)(O)OC1OC(C)C(O)C(O)C1O)C(=O)NC(Cc1c[nH]c2ccccc12)C(=O)O` (centres undefined) the figure was 9030; with `COC[C@H]1OC(=O)c2coc3c2[C@@]1(C)C1=C(C3=O)[C@@H]2CCC(=O)[C@@]2(C)C[C@H]1OC(C)=O`, 1550.
With `COC(=O)[C@@]1(O)CC2OC1(C)n1c3ccccc3c3c4c(c5c6ccccc6n2c5c31)C(=O)NC4` (some centres undefined) the figure was 2180; with `C/C1=C/C(=O)O[C@@H]2C[C@@H](CC[C@H](C)/C=C\CC1)O[C@@](O)([C@@H]1CSC(=O)N1)C2`, 1070; with `CCOC(=O)CN1C(=O)CC(C[C@@H](O)C2C[C@@H](C)C[C@H](C)C2=O)CC1=O` (some centres undefined), 4960.
